Results reported in the supplement of paper PMC6135742.
Where a name gives a salt, the structure may show the parent alone. ± gives the standard deviation of the averaged measurements. The full ranking holds about 2,600 compounds; the median of “MBP+ mature oligodendrocyte number relative to DMSO vehicle control” is about -0.34, and the highest 2% start at about 13. What follows is part of a selection rich in the highest values, with near analogues and random picks from the rest.

Tested on: jimpy (Plp1 jimpy) mouse iPSC-derived oligodendrocyte progenitor cells
Experiment: MBP+ mature oligodendrocyte number relative to DMSO vehicle control (SDs above negative control mean); higher = more surviving jimpy oligodendrocytes (rescue)
Settings: 10 µM; 3 days
Experimental: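 Primary phenotypic screen of >3,000 bioactive compounds (Selleck L1700 and Sigma LO1280 libraries) at a single dose of 10 µM. Compounds were added to jimpy (Plp1 mutant) mouse iPSC-derived OPCs at the start of thyroid hormone-induced oligodendrocyte differentiation, one well per compound in 384-well plates. After 3 days cells were stained for MBP, Sox10 and DAPI and imaged with an Operetta system. MBP+ oligodendrocyte number and total cell number were expressed as the number of SDs above the mean of the DMSO negative control on the same plate (n=16 control wells per plate). Hits were defined as >=4 SD for oligodendrocytes and >=2 SD for total cells.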

Row | SMILES | MBP+ mature oligodendrocyte number
1 | Nc1ncnc2c1ncn2C1CCCC1 [9-cyclopentyladenine] | -1.18
2 | COc1cc2c(cc1-c1c(C)noc1C)ncc1[nH]c(=O)n([C@H](C)c3ccccn3)c12 | < -6.01
3 | Nc1nccc2c1ncn2[C@@H]1O[C@H](CO)[C@@H](O)[C@H]1O [3-deazaadenosine] | -1.07
4 | OC(CN1CCC(Cc2ccc(F)cc2)CC1)c1ccc(Cl)cc1 (stereo not given) [Eliprodil] | 13.4
5 | O=C1[C@H](CC[C@H](O)c2ccc(F)cc2)[C@@H](c2ccc(O)cc2)N1c1ccc(F)cc1 [Ezetimibe] | 2.95
6 | O=C(CCCN1CCC(O)(c2ccc(Cl)cc2)CC1)c1ccc(F)cc1 [Haloperidol] | 2.36 ± 1.1
7 | CCN(CC)CCNC(=O)c1ccc(NS(C)(=O)=O)cc1 [Sematilide monohydrochloride monohydrate] | -0.439
8 | O=C(NCc1ccccc1)c1csc(Nc2ccncn2)n1 [Thiazovivin] | -3.47
9 | CCCCNc1ncc(-c2ccc(CN3CCOCC3)cn2)c(NC2CCC(O)CC2)n1 (stereo not given) | -4.15
10 | O=C1c2ccccc2C(=O)c2c(NCCc3ccc(O)cc3)ccc(NCCc3ccc(O)cc3)c21 | -4.41
11 | Cc1ccc(C(=O)C(C)CN2CCCCC2)cc1 (stereo not given) [Tolperisone HCl] | 5.05
12 | Cc1ccc(C(=O)Cn2c3c(sc2=N)CCCC3)cc1 [Pifithrin-? (PFT?)] | 17
13 | S=c1[nH]c(-c2ccccc2)cn1-c1ccccc1 | 2.54
14 | CN(C)c1ccc(/C=C2/C(=O)Nc3ccccc32)cc1 | 0.789
15 | O=c1cc(-c2ccccc2)oc2cc(O)cc(O)c12 [Chrysin] | 4.59
16 | COc1cc(N)c(Cl)cc1C(=O)OCCN1CCCCC1 | -3.81
17 | CCOc1cc(N)c(Cl)cc1C(=O)NCC1CN(Cc2ccc(F)cc2)CCO1 (stereo not given) [Mosapride Citrate] | 23
18 | CCN(CC)CCNC(=O)c1cc(Cl)c(N)cc1OC [Metoclopramide hydrochloride] | 0.304
19 | C[C@H]1O[C@@H](Oc2c(-c3cc(O)c(O)c(O)c3)oc3cc(O)cc(O)c3c2=O)[C@@H](O)[C@@H](O)[C@@H]1O [Myricitrin] | 0.507
20 | Nc1ccc(-c2ccc3ccccc3n2)cc1 [BF-170 hydrochloride] | 0.146
21 | O=C(/C=C/c1ccc(O)c(O)c1)c1ccc(O)cc1O [Butein] | -4.58
22 | CCCCOc1ccc(OCCCN2CCOCC2)cc1 [Pramoxine HCl] | 14.3
23 | CCCCOc1ccc(C(=O)CCN2CCCCC2)cc1 [Dyclonine HCl] | -1.91
24 | O=C(Cc1ccc(-c2ccc(OCCN3CCOCC3)cc2)cn1)NCc1ccccc1 | -5.77
25 | CC[C@@H]1C(=O)N(C)c2cnc(Nc3ccc(C(=O)N[C@H]4CC[C@H](N5CCN(CC6CC6)CC5)CC4)cc3OC)nc2N1C(C)C [Volasertib (BI 6727)] | < -4.81
